Assay outcomes (PubChem)
TIM10 inh = growth inhibitors of isogenic TIM10 control yeast, primary screen, counter-screen for tim10-1 yeast inhibitor project, luminescence, uHTS; S. cerevisiae TIM10 strain growth, BacTiter-Glo luminescence, 24 h; inhibition, % at 10 µM; hit rate 1.4% among 330,000; AID 463195, 2010;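 active means inhibition of 40% or more at the single tested concentration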;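 further: wild-type TIM10 isogenic control strain grown at permissive 25 °C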
NLRP3 yeast inh = NALP3 inflammasome inhibitors in reconstituted yeast, primary screen, luminescence, uHTS; Yeast reconstituted NLRP3/ASC/caspase-1, beta-gal luminescence, 24 h; inhibition, % at 10 µM; hit rate 0.39% among 330,000;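 active means inhibition of 50% or more; inactive means inhibition below 50%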
tim10-1 inh = growth inhibitors of tim10-1 mutant yeast, primary screen, luminescence, uHTS. S. cerevisiae tim10-1 ts strain growth, BacTiter-Glo, 24 h. inhibition, % at 20 µM. hit rate 2.2% among 330,000. AID 463190, 2010;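 active means inhibition of at least 40%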;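 further: mutant grown at 25 °C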
tim23-1 inh = growth inhibitors of tim23-1 mutant yeast, primary screen, luminescence, uHTS | S. cerevisiae tim23-1 growth, BacTiter-Glo luminescence, 24 h | inhibition, % at 20 µM | hit rate 1.3% among 330,000;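 active means growth inhibition of the mutant yeast at or above 50%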;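 further: temperature-sensitive mutant grown at 25 °C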
SKKanGAS inh = S. pyogenes SKKanGAS growth inhibitors in kanamycin, primary screen, streptokinase expression inhibitor project, SKKanGAS strain, BacTiter-Glo luminescence | 6 h | inhibition, % at 7.5 µM | hit rate 1.3% among 300,000;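 active means mean replicate score, as percent of positive control median, at least 50; inconclusive means mean below 50 but one replicate at or above 50; inactive means mean and every replicate below 50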;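 further: strain carries kanamycin resistance gene driven by streptokinase promoter and grows in 40 µg/ml kanamycin; loss of luminescence reflects streptokinase promoter inhibition or plain growth inhibition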
Each line names hits and unclear results; the compound was inactive in the other large screens. This is a sample that favours compounds with a hit; in the whole collection about 4.6% have one here.

O=[N+]([O-])c1ccc(S(=O)(=O)Nc2ccc(-c3csc(-c4ccccc4)n3)cc2)cc1	SKKanGAS inh 66
CC(=O)Nc1ccc(C(=O)NNC(=O)C2C3CCCCC32)cc1 (configuration not stated)	none
CCOC(=O)c1c(-c2ccccc2)c2cc(OC)ccc2n1CCCN(C)C	none
COCc1cc(=O)n2[nH]cc(-c3ccccc3)c2n1	none
CC(C)C[C@H](NC(=O)c1[nH]cnc1C(=O)N[C@@H](C)c1ccccc1)C(=O)OCc1ccccc1	SKKanGAS inh 75
COc1ccc(C(=O)CSc2nnc(COc3ccc(C#N)cc3)n2-c2ccccc2)cc1	none
Cc1ccc(CN2CC(C(=O)Nc3ncccc3C)CC2=O)cc1 (configuration not stated)	none
CCOc1ccc(C(=O)N/N=C(\c2ccccc2)c2ccccn2)cc1	SKKanGAS inh 69
O=C(NC(NC(=S)Nc1ccc(Cl)c(Cl)c1)C(Cl)(Cl)Cl)c1ccco1 (configuration not stated)	SKKanGAS inh 74
COc1cccc(/C=C/C(=O)OCC(=O)NCCCc2ccccc2)c1OC	none (no result: SKKanGAS inh)
CCN(CC)C(=O)[C@H]1C[C@H](CC(=O)NCCc2ccccn2)C(=O)N2CCc3c([nH]c4cc(CCC(=O)N(C)C)ccc34)[C@]12C	none (no result: NLRP3 yeast inh, SKKanGAS inh)
Cc1c(Cl)cccc1NC(=S)NCCc1ccc(Cl)cc1	none
Cc1ccc(S(=O)(=O)Nc2nc(-c3ccccc3)cs2)cc1	none
Nc1nc(Sc2ccc([N+](=O)[O-])cc2[N+](=O)[O-])n[nH]1	none
CCc1ccc2[nH]c(O)c(N=Nc3nc(-c4ccccc4)cs3)c2c1	SKKanGAS inh 53
Cc1ccc(CN2CCNC(=O)C2CC(=O)N(C)C2CCOCC2)cc1 (configuration not stated)	none
COc1ccc(/C=C/C(=O)NC(=S)NNC(=O)c2cccs2)cc1	SKKanGAS inh 94
O=c1ccc(N=Nc2ccccc2)ccc1O	SKKanGAS inh 91 (no result: TIM10 inh, NLRP3 yeast inh, tim10-1 inh, tim23-1 inh)
C=CCNC(=S)N/N=C/c1ccc(N(CC)Cc2ccccc2)cc1	none
S=c1[nH]nc(C2CCCCC2)n1/N=C/c1cccc(Cl)c1Cl	SKKanGAS inh 59
N=C1S/C(=C\c2cn[nH]c2-c2ccc(F)cc2)C(=O)N1c1ccccc1F	SKKanGAS inh 60
Cc1ccc(/C=C2\S/C(=N/S(=O)(=O)c3cccs3)NC2=O)cc1	none
CCCNC(=O)CSc1nc(COc2ccccc2)nc2ccccc12	none
COc1ccccc1N1CCN(C(=O)c2ccc(N3CCCC3=O)cc2)CC1	none
CCOC(=O)N1CCN(C(=O)c2ccc3c(c2)NC(=O)/C(=C/c2ccccc2)S3)CC1	SKKanGAS inh 93
COC(=O)n1c(=O)oc2cc(S(=O)(=O)N3CCOCC3)ccc21	none
Cc1ccccc1/C=N/Nc1nc2ccccc2[nH]1	SKKanGAS inh 68
O=C(NC(=S)Nc1ccc(NC(=O)c2ccco2)cc1)c1ccccc1	none
CC1CCN(C(=O)c2[nH]cnc2C(=O)Nc2ccc(Cl)cc2)CC1	none (no result: SKKanGAS inh)
O=C(CCOc1ccccc1)Nc1nnc(-c2ccc3c(c2)OCCO3)o1	none
Cc1cc(C(=O)COC(=O)/C=C/c2ccco2)c(C)n1C	none (no result: SKKanGAS inh)
COc1ccc(-n2c(C)cc(C(=O)Cn3nc(C(=O)O)c4ccccc4c3=O)c2C)cc1	none
O=C(Nc1ccn(Cc2c(F)c(F)cc(F)c2F)n1)c1ccc(COc2ccc(Cl)cc2Cl)o1	SKKanGAS inh 50
O=C(NC(NC(=S)Nc1cccc(Cl)c1)C(Cl)(Cl)Cl)OCc1ccccc1 (configuration not stated)	SKKanGAS inh 122
c1ccc(CNc2nc(-c3ccccn3)nc3ccccc23)cc1	SKKanGAS inh 93
CCOc1ccc(N(CC(=O)NCc2ccc(C)cc2)S(=O)(=O)c2c(C)[nH]c(=O)[nH]c2=O)cc1	SKKanGAS inh 59
O=C(COc1ccccc1)Nc1nnc(-c2ccc3c(c2)CCCC3)o1	SKKanGAS inh 89
COc1ccc(-c2ncn(CCC#N)c2[N+](=O)[O-])cc1	SKKanGAS inh 97
C=CCn1c(SC(C)CC)nc(O)cc1=O (configuration not stated)	SKKanGAS inh 52
COc1ccc(N2CCN(C(=O)COC(=O)CCOc3cc(C)ccc3C)CC2)cc1	none
CC1=C(/C=C/C(C)=N\NC(=O)c2ccncc2)C(C)(C)CCC1	SKKanGAS inh 57
C=CCNC(=O)c1onc(CS(=O)(=O)c2cc(C)cc(C)c2)c1C(=O)NCC=C	none
CCn1c(=O)c(C(=O)NNC(=O)c2ccccc2Cl)c(O)c2ccccc21	SKKanGAS inh 58
CCOC(=O)c1cnc(-n2nc(C)cc2C)nc1Nc1ccc(C)cc1	SKKanGAS inh 95 (no result: TIM10 inh, NLRP3 yeast inh, tim10-1 inh, tim23-1 inh)
CC(=O)O[C@H]1CC[C@]2(C)[C@H]3CC=C4[C@@H]5[C@@H](C)[C@H](C)CC[C@]5(C(=O)O)CC[C@@]4(C)[C@]3(C)CC[C@H]2C1(C)C	SKKanGAS inh 107
CC(Nc1nc(N2CCCCC2)nc2ccccc12)c1ccccc1 (configuration not stated)	none
CC(C)=CCc1cc([C@@H]2CC(=O)c3ccc(O)c(CC=C(C)C)c3O2)ccc1O	SKKanGAS inh 86
COc1cccc(CN(C)C(=O)CNC(=O)c2ccc3c(c2)OCO3)c1OC	none
CC1C(=O)C(C)(C)C(=O)OC1c1ccccc1 (configuration not stated)	none
O=c1cc(-c2ccccc2)[nH]n1-c1nc2ccccc2s1	SKKanGAS inh 82
Cc1snc(SCc2ccc(F)cc2)c1C#N	none
c1ccc(-c2nc3ccccn3c2NC2CCCC2)nc1	SKKanGAS inh 75
Cc1cc(C)n(-c2nnc(NC(C)(C)C)nn2)n1	none
Cc1nn(-c2nc3ccccc3[nH]2)c(N)c1-c1ccc(Cl)cc1	SKKanGAS inh 68
O=c1cc(N2CCCCC2)c(-c2ccccc2)nn1Cc1ccc(Cl)cc1Cl	SKKanGAS inh 105
CC(=NNC(=O)COc1cccc(C)c1)c1cccnc1	none (no result: SKKanGAS inh)
COc1ccc(-c2cc3nc[nH]c(=O)c3s2)cc1	SKKanGAS inh 56
O=C(/C=C/c1ccc(F)cc1)NCCCn1ccnc1	none
CCOC(=O)C1=C(c2ccccc2)NC(=O)NC1c1ccsc1 (configuration not stated)	none
O=C(Cc1ccc(Cl)cc1)NNC(=S)NC(=O)c1cccs1	SKKanGAS inh 82
CN(C)c1ccc(/C=N/n2c(-c3cccnc3)n[nH]c2=S)cc1	none
